± gives the standard deviation.
What was measured:
Conditions in all cases: modulator concentration 10 µM
[1] = system: RAW-Dual (murine macrophage reporter line); assay: NF-kB reporter (SEAP) activity fold change vs agonist alone; higher = enhanced NF-kB activity
Summary of the method: (§1)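 Overnight stimulation with a PRR agonist followed pre-incubation for 1 hour at 37 °C with compound at 10 μM final. This was done in RAW-Dual murine macrophage reporter cells seeded at 50 000 per well in 384-well plates. NF-κB (SEAP, QUANTI-Blue absorbance at 620 nm) and IRF (Lucia luciferase, QUANTI-Luc luminescence) were read from the supernatant. Each reporter's fold change relative to the mean agonist-only control on the same plate was averaged over replicate plates.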

[2] = system: RAW-Dual (murine macrophage reporter line); assay: IRF reporter (Lucia luciferase) activity fold change vs agonist alone; higher = enhanced IRF activity
Summary of the method: as §1

[3] = system: RAW-Dual (murine macrophage reporter line); assay: viability score (confluency relative to resting cells, overnight) (fraction); higher = more viable, active = viable (0.7 or more)
Summary of the method: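 In 384-well plates, RAW-Dual macrophages received compound at a final 10 μM overnight. Two confluency masks were then made with IncuCyte software from IncuCyte images of all imaged wells. The viability score is defined as confluency relative to resting cells. Passing the cutoff required both masks to lie above 70% of resting cells.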

[4] = agonist: CpG ODN 1826 0.5 ug/mL

SMILES | NF-kB reporter [1, 4] | NF-kB reporter ([1]; agonist: LPS 0.1 ug/mL) | NF-kB reporter ([1]; agonist: MPLA […]) | IRF reporter ([2]; agonist: 3'3'-cGAMP 10 ug/mL) | IRF reporter ([2]; agonist: LPS 0.1 ug/mL) | IRF reporter ([2]; agonist: MPLA […]) | viability score [3]
O=c1cc(CCl)occ1O | 1.18 ± 0.09 | 0.9 ± 0.09 | 1.13 ± 0.04 | 0.948 ± 0.13 | 0.876 ± 0.11 | 0.806 ± 0.26 | 0.999 (active)
COc1cc2c(cc1OC)C1CC(=O)C(CC(C)C)CN1CC2 (centres undefined) | 1.09 ± 0.093 | 1.04 ± 0.076 | 0.986 ± 0.045 | 0.983 ± 0.065 | 0.933 ± 0.047 | 0.904 ± 0.073 | 0.992 (active)
Clc1cccc(CNCCc2c[nH]c3ccccc23)c1 | 0.317 ± 0.028 | 0.978 ± 0.11 | 0.992 ± 0.099 | 1.13 ± 0.028 | 2.3 ± 0.24 | 1.7 ± 0.26 | 0.258 (inactive)
CC12CCC3C(CCC4CC(Cl)CCC43C)C1CCC2=O (centres undefined) | 0.925 ± 0.074 | 0.921 ± 0.077 | 0.906 ± 0.094 | 0.961 ± 0.11 | 0.953 ± 0.11 | 0.955 ± 0.16 | 1.05 (active)
COc1ccc(CNCCc2c[nH]c3ccccc23)c(OC)c1C | 0.258 ± 0.021 | 0.924 ± 0.076 | 2.6 ± 0.15 | 1.4 ± 0.048 | 3.32 ± 0.42 | 2.88 ± 0.25 | 0.178 (inactive)
CC(NC(C)(C)C)C(=O)c1cccc(Cl)c1.Cl (centres undefined) | 0.906 ± 0.1 | 1.09 ± 0.11 | 0.99 ± 0.048 | 0.986 ± 0.065 | 0.955 ± 0.1 | 0.904 ± 0.14 | 0.998 (active)
O=[N+]([O-])Nc1ccc(Br)cn1 | 0.998 ± 0.09 | 0.98 ± 0.096 | 0.983 ± 0.048 | 0.961 ± 0.15 | 1.09 ± 0.064 | 1.17 ± 0.095 | 0.997 (active)
COc1ccc(CN2CCNCC2)c(OC)c1OC.Cl.Cl | 1.26 ± 0.18 | 1.06 ± 0.16 | 1.45 ± 0.53 | 0.921 ± 0.042 | 1.29 ± 0.28 | 1.27 ± 0.13 | 0.989 (active)
COC(=O)c1ccc(N2C(=O)NC(=O)C(=Cc3ccc(OCc4ccccc4F)cc3)C2=O)cc1 | 1.06 ± 0.11 | 1.04 ± 0.057 | 0.88 ± 0.056 | 0.942 ± 0.043 | 1.25 ± 0.24 | 1.08 ± 0.25 | 1 (active)
C1=C(c2c[nH]c3ccccc23)CCNC1 | 0.448 ± 0.025 | 1.03 ± 0.069 | 0.915 ± 0.079 | 0.496 ± 0.016 | 1.15 ± 0.077 | 0.898 ± 0.087 | 0.989 (active)
COc1ccc(C(CN(C)C)C2(O)CCCCC2)cc1.Cl (centres undefined) | 1.07 ± 0.08 | 1.06 ± 0.1 | 0.971 ± 0.056 | 1.07 ± 0.22 | 0.867 ± 0.052 | 0.928 ± 0.081 | 1 (active)
CN1C2CCC1CC(OC(=O)[C@H](CO)c1ccccc1)C2 (some centres undefined) | 1.05 ± 0.096 | 0.961 ± 0.051 | 0.984 ± 0.031 | 0.955 ± 0.069 | 0.968 ± 0.088 | 0.858 ± 0.14 | 0.997 (active)
